Test results published in PubChem BioAssay AID1835 (Johns Hopkins Ion Channel Center, 2009).
In all, about 2,400 compounds went through this assay and about 750 (31%) were called active. Some of the results follow. A number with no mark means an inactive call.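 Rule for the calls: active = median signal gain over dofetilide-blocked control wells reaching their mean plus 3 SD, so readout 1 at least 0; inactive = the rest.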

Each molecule was assayed against Voltage-gated inwardly rectifying potassium channel KCNH2 (Homo sapiens) (UniProt Q12809) (assay: hERG protection against dofetilide inhibition, confirmation, cell-based, thallium flux, duplicate retest, dofetilide IC70 (AID 1835)). Details: hERG cell line, FluxOR thallium flux, dofetilide-blocked; at 10 µM; stronger effect = higher value.
Chain of Voltage-gated inwardly rectifying potassium channel KCNH2 (Homo sapiens) (Q12809 whole entry, looked up): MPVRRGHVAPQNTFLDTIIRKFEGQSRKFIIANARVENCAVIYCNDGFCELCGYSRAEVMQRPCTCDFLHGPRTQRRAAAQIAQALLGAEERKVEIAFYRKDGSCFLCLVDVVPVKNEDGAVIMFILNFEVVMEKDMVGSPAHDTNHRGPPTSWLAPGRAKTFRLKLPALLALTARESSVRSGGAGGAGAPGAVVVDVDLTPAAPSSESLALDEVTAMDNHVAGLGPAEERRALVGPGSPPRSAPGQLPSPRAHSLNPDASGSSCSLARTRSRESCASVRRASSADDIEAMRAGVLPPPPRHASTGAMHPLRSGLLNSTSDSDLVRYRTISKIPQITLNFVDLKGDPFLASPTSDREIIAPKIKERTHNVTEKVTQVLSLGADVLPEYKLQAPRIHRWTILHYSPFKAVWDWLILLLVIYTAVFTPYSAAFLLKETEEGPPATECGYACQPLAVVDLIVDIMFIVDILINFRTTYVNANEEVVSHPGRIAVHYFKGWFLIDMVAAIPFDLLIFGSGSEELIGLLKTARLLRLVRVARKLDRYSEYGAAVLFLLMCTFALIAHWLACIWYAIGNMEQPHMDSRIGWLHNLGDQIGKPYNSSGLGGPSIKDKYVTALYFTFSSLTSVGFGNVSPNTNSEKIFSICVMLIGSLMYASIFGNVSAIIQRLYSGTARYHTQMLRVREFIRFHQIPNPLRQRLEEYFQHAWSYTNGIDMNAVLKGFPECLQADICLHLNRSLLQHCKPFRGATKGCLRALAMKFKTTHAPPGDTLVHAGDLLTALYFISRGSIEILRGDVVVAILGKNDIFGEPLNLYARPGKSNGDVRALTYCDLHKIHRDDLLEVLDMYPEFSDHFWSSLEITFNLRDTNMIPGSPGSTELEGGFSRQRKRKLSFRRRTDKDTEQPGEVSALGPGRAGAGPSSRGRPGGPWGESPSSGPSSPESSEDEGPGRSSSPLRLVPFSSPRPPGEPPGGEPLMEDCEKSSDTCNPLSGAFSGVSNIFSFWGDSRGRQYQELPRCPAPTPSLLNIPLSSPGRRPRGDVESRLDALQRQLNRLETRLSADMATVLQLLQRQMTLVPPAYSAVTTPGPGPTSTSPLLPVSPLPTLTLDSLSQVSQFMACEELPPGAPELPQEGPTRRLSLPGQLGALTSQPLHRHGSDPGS

In order of rising activity increase over dofetilide control, less the hit threshold:
1. c1ccc(-c2ccnc3nc(N4CCN(c5ccccc5)CC4)nn23)cc1  -35%
2. CCc1ccc(NC(=S)Nc2cccc(OC)c2)cc1  -26%
3. NC(=O)Cn1nnc(-c2ccc(CN3CCCCC3)cc2)n1  -23%
4. CCOC(=O)c1ccc(NC(=O)Cn2nnc(-c3ccccc3)n2)cc1  -19%
5. CCOc1cccc(C(=O)Nc2ccc3[nH]ncc3c2)c1  -18%
6. c1ccc(-c2csc(Nc3ccc4c(c3)OCCO4)n2)cc1  -17%
7. COc1ccc(NC(=O)c2ccc(NC3=NC4CS(=O)(=O)CC4S3)cc2)cc1 (stereo not drawn)  -17%
8. N/C(=N\OCc1ccccc1)c1nonc1N  -16%
9. CN(C(=O)c1cnccn1)c1nnc(-c2cnccn2)s1  -15%
10. O=c1[nH]n2c(=O)c3c([nH]c2c1N=Nc1ccccc1)CCC3  -14%
11. COc1ccc(NC(=O)c2ccc(COCC(F)(F)C(F)F)cc2)cc1  -14%
12. CC(=O)Cn1c(=O)c2c(nc3n2CCCN3Cc2ccccc2)n(C)c1=O  -13%
13. COc1cccc(NC(=O)c2cncs2)c1  -13%
14. Cc1nn(CC(=O)Nc2ccc(C(=O)N3CCCC3)cc2)c(=O)c2ccccc12  -11%
15. COc1ccc(OCC(=O)NNC(=O)C(=O)Nc2ccc(C)cc2)cc1  -11%
16. O=C(Nc1c[nH]c(=O)[nH]c1=O)c1ccc2c(c1)C(=O)N(c1cccc([N+](=O)[O-])c1)C2=O  -10%
17. O=C(O)Cc1sc(-c2ccc(Cl)cc2)nc1-c1ccccc1  -10%
18. CC(C)Cc1nnc(NC(=O)Cc2ccccc2[N+](=O)[O-])s1  -5%
19. COc1cc(CCC(=O)NNC(=O)c2ccc(C)cc2)cc(OC)c1OC  -3%
20. COc1ccc(-c2cc(C(=O)N3CCCC3)no2)cc1OC  0%

O=c1[nH]c(N2CCN(c3ccccc3)CC2)nc2c1CCCC2 was tested, and the activity increase over dofetilide control, less the hit threshold was 2% (active).
With O=C(Cn1nc(-c2ccccc2)c2ccccc2c1=O)Nc1ccc(O)cc1 the activity increase over dofetilide control, less the hit threshold was 24% (active).
In the case of CCOC(=O)c1sc2nc(Cc3ccc(Cl)cc3)[nH]c(=S)c2c1C, the activity increase over dofetilide control, less the hit threshold is reported as 52% (active).
CCOC(=O)c1sc2nc(C)[nH]c(=S)c2c1C was tested, and the activity increase over dofetilide control, less the hit threshold was 21% (active).
CCc1ccc(NC(=O)C(=O)NNC(=O)c2ccc(OC)cc2)cc1 was tested, and the activity increase over dofetilide control, less the hit threshold was 87% (active).
In the case of COc1ccc(C(=O)NNC(=O)C(=O)Nc2ccc(C)cc2)cc1, the activity increase over dofetilide control, less the hit threshold is reported as 30% (active).
In the case of COc1cccc(C(=O)NNC(=O)C(=O)Nc2ccc(C)cc2)c1, the activity increase over dofetilide control, less the hit threshold is reported as 56% (active).
CCc1ccc(NC(=O)C(=O)NNC(=O)c2cccc(OC)c2)cc1 was tested, and the activity increase over dofetilide control, less the hit threshold was 70% (active).
